Tests used:
Experiment in all cases: relative growth (AUC of 72 h growth curve relative to DMSO control, dAUC) (ratio); higher = more growth (less inhibition), active = hit call of the paper
Conditions in all cases: 20 µM;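 active = growth AUC significantly below the DMSO wells by Dunnett test; inactive = the rest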
Community 7 = system: Community 7
How it was run: (§1)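 For relative growth (dAUC), the spline-integrated area under the growth curve was divided by the mean of the DMSO controls. Results were averaged over three biological replicates. Each replicate used a 1:100 dilution, into 96-well plates holding each chemical at 20 µM (1% DMSO), of isolates from Icelandic stream sediments and Silwood Park soil or whole sediment communities that had been grown to carrying capacity in Luria–Bertani medium. Plates were shaken briefly before each hourly A600 reading over 72 h.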

Community 8 = system: Community 8
How it was run: as §1

Community 9 = system: Community 9
How it was run: as §1

[1] = system: Flavobacterium 1 (Flavobacterium glaciei)
How it was run: as §1

[2] = system: Flavobacterium 2 (Flavobacterium succinicans)
How it was run: as §1

[3] = system: Hymenobacter 1 (Hymenobacter glaciei)
How it was run: as §1

[4] = system: Microbacterium 1 (Microbacterium arborescens)
How it was run: as §1

[5] = system: Neobacillus 1 (Neobacillus soli)
How it was run: as §1

[6] = system: Oryzobacter 1 (Oryzobacter terrae)
How it was run: as §1

[7] = system: Paenibacillus 1 (Paenibacillus castaneae)
How it was run: as §1

[8] = system: Prolinoborus 1 (Prolinoborus fasciculus)
How it was run: as §1

[9] = system: Pseudomonas 1 (Pseudomonas baetica)
How it was run: as §1

[10] = system: Pseudomonas 2 (Pseudomonas vancouverensis)
How it was run: as §1

[11] = system: Pseudomonas 3 (Pseudomonas mandelii)
How it was run: as §1

[12] = system: Pseudomonas 4 (Pseudomonas peli)
How it was run: as §1

[13] = system: Pseudomonas 5 (Pseudomonas baetica)
How it was run: as §1

[14] = system: Pseudomonas 6 (Pseudomonas sp.)
How it was run: as §1

[15] = system: Rhizobium 1 (Rhizobium herbae)
How it was run: as §1

[16] = system: Serratia 1 (Serratia sp. 2015-2462-01)
How it was run: as §1

[17] = system: Sphingomonas 2 (Sphingomonas sp.)
How it was run: as §1

| Compound | relative growth (Community 7) | relative growth (Community 8) | relative growth (Community 9) | relative growth [1] | relative growth [2] | relative growth [3] | relative growth [4] | relative growth [5] | relative growth [6] | relative growth [7] | relative growth [8] | relative growth [9] | relative growth [10] | relative growth [11] | relative growth [12] | relative growth [13] | relative growth [14] | relative growth [15] | relative growth [16] | relative growth [17] |
| --- | --- | --- | --- | --- | --- | --- | --- | --- | --- | --- | --- | --- | --- | --- | --- | --- | --- | --- | --- | --- |
| Cc1nnc(-c2ccccc2)c(=O)n1N | 1.12 (inactive) | 0.974 (inactive) | 0.918 (inactive) | 0.963 (inactive) | 0.956 (inactive) | 0.868 (inactive) | 1.01 (inactive) | 0.937 (inactive) | 1.12 (inactive) | 0.905 (inactive) | 0.97 (inactive) | 1.08 (inactive) | 0.997 (inactive) | 1.03 (inactive) | 0.954 (inactive) | 0.987 (inactive) | 1.1 (inactive) | 1.07 (inactive) | 0.966 (inactive) | 1 (inactive) |
| CCc1cc(C)cc(CC)c1-c1c(OC(=O)C(C)(C)C)n2n(c1=O)CCOCC2 | 1.05 (inactive) | 0.968 (inactive) | 0.884 (inactive) | 1.02 (inactive) | 0.943 (inactive) | 0.947 (inactive) | 1.03 (inactive) | 0.861 (inactive) | 1.01 (inactive) | 0.956 (inactive) | 0.926 (inactive) | 1.1 (inactive) | 0.992 (inactive) | 1.01 (inactive) | 0.953 (inactive) | 0.951 (inactive) | 1.02 (inactive) | 0.907 (inactive) | 0.972 (inactive) | 1.06 (inactive) |
| Cc1cc(C(C#N)c2ccc(Cl)cc2)c(Cl)cc1NC(=O)c1cc(I)cc(I)c1O (stereo not given) | 0.817 (inactive) | 0.725 (inactive) | 0.394 (active) | 0.0126 (active) | 0.794 (active) | 0.00496 (active) | 0.99 (inactive) | 0.729 (active) | 0.00516 (active) | 0.325 (active) | 0.673 (active) | 0.846 (inactive) | 0.757 (active) | 0.822 (active) | 0.883 (inactive) | 0.844 (active) | 0.857 (inactive) | 0.478 (inactive) | 0.825 (active) | 0.0325 (active) |
| CCCCN(CCCC)SN(C)C(=O)Oc1cccc2c1OC(C)(C)C2 | 1.13 (inactive) | 1.01 (inactive) | 0.884 (inactive) | 0.925 (inactive) | 0.985 (inactive) | 1.13 (inactive) | 1.01 (inactive) | 0.952 (inactive) | 1.2 (inactive) | 1.12 (inactive) | 0.949 (inactive) | 0.618 (active) | 1.03 (inactive) | 1.07 (inactive) | 1.01 (inactive) | 1.03 (inactive) | 1.18 (inactive) | 0.946 (inactive) | 0.977 (inactive) | 0.798 (inactive) |
| COCc1cnc(C2=NC(C)(C(C)C)C(=O)N2)c(C(=O)O)c1 (stereo not given) | 1.14 (inactive) | 0.983 (inactive) | 0.959 (inactive) | 0.978 (inactive) | 1 (inactive) | 1.02 (inactive) | 1.02 (inactive) | 0.961 (inactive) | 1.05 (inactive) | 0.966 (inactive) | 1.08 (inactive) | 0.958 (inactive) | 0.98 (inactive) | 0.992 (inactive) | 0.974 (inactive) | 0.972 (inactive) | 1.01 (inactive) | 0.972 (inactive) | 1.03 (inactive) | 0.982 (inactive) |
| Fc1ccc(Oc2ccnc3cc(Cl)cc(Cl)c23)cc1 | 0.843 (inactive) | 1.01 (inactive) | 1.03 (inactive) | 1.04 (inactive) | 1.01 (inactive) | 1.13 (inactive) | 0.999 (inactive) | 1.09 (inactive) | 1.01 (inactive) | 0.927 (inactive) | 1.03 (inactive) | 1.07 (inactive) | 1.02 (inactive) | 1.06 (inactive) | 1.07 (inactive) | 1.01 (inactive) | 1.06 (inactive) | 0.992 (inactive) | 1.01 (inactive) | 0.975 (inactive) |
| CCCCOC(=O)[C@H](C)Oc1ccc(Oc2ccc(C#N)cc2F)cc1 | 1.07 (inactive) | 0.995 (inactive) | 1.06 (inactive) | 1.13 (inactive) | 0.955 (inactive) | 1.03 (inactive) | 1.04 (inactive) | 1.03 (inactive) | 1.06 (inactive) | 1.1 (inactive) | 1.02 (inactive) | 0.985 (inactive) | 1.08 (inactive) | 1.07 (inactive) | 0.967 (inactive) | 1.06 (inactive) | 1.17 (inactive) | 1.07 (inactive) | 1 (inactive) | 1.1 (inactive) |
| CCCSP(=O)(OCC)Oc1ccc(Br)cc1Cl (stereo not given) | 1.01 (inactive) | 0.96 (inactive) | 0.866 (inactive) | 1.01 (inactive) | 0.919 (inactive) | 0.98 (inactive) | 1.01 (inactive) | 0.965 (inactive) | 1.27 | 0.925 (inactive) | 1.01 (inactive) | 1.12 (inactive) | 1.08 (inactive) | 1.1 (inactive) | 0.975 (inactive) | 1.01 (inactive) | 1.04 (inactive) | 0.931 (inactive) | 0.955 (inactive) | 1.09 (inactive) |
| O=C1C=C(N(Cc2ccc(Cl)nc2)CC(F)F)CO1 | 0.945 (inactive) | 0.997 (inactive) | 0.992 (inactive) | 1.09 (inactive) | 0.993 (inactive) | 1.1 (inactive) | 1.04 (inactive) | 1.02 (inactive) | 1.11 (inactive) | 0.899 (inactive) | 0.95 (inactive) | 1.15 (inactive) | 0.993 (inactive) | 1.06 (inactive) | 0.993 (inactive) | 0.988 (inactive) | 1.06 (inactive) | 0.978 (inactive) | 0.962 (inactive) | 0.914 (inactive) |
| CN/C(=N\[N+](=O)[O-])NCc1cnc(Cl)s1 | 1.06 (inactive) | 1 (inactive) | 0.871 (inactive) | 0.869 (inactive) | 0.939 (inactive) | 0.958 (inactive) | 0.983 (inactive) | 0.85 (inactive) | 1.05 (inactive) | 0.961 (inactive) | 0.937 (inactive) | 1.1 (inactive) | 0.964 (inactive) | 1.01 (inactive) | 0.974 (inactive) | 1.03 (inactive) | 1.09 (inactive) | 0.902 (inactive) | 0.931 (inactive) | 0.945 (inactive) |
| N#C/N=C1\SCCN1Cc1ccc(Cl)nc1 | 0.846 (inactive) | 1.07 (inactive) | 1.09 (inactive) | 1.1 (inactive) | 1.04 (inactive) | 1.21 (inactive) | 1.03 (inactive) | 1.07 (inactive) | 1.02 (inactive) | 1.05 (inactive) | 1.03 (inactive) | 1.05 (inactive) | 1.01 (inactive) | 1.02 (inactive) | 1.03 (inactive) | 1 (inactive) | 1 (inactive) | 1.02 (inactive) | 0.986 (inactive) | 0.998 (inactive) |
| Cc1ccc(/N=C/N(C)/C=N/c2ccc(C)cc2C)c(C)c1 | 1.16 (inactive) | 1.05 (inactive) | 0.961 (inactive) | 1.02 (inactive) | 1 (inactive) | 1.04 (inactive) | 1.05 (inactive) | 0.964 (inactive) | 1.03 (inactive) | 0.969 (inactive) | 0.978 (inactive) | 1.05 (inactive) | 0.973 (inactive) | 1.1 (inactive) | 0.967 (inactive) | 1.01 (inactive) | 1.11 (inactive) | 1.06 (inactive) | 0.946 (inactive) | 1.04 (inactive) |
| COC(=O)N(OC)c1ccccc1COc1ccn(-c2ccc(Cl)cc2)n1 | 1.11 (inactive) | 1.04 (inactive) | 1.09 (inactive) | 0.969 (inactive) | 0.979 (inactive) | 1.08 (inactive) | 0.98 (inactive) | 1.03 (inactive) | 1.17 (inactive) | 0.944 (inactive) | 1.01 (inactive) | 1.13 (inactive) | 1.04 (inactive) | 1.03 (inactive) | 1 (inactive) | 1.02 (inactive) | 1.15 (inactive) | 0.863 (inactive) | 0.984 (inactive) | 1.05 (inactive) |
| CCOc1cc(Oc2ccc(C(F)(F)F)cc2Cl)ccc1[N+](=O)[O-] | 0.968 (inactive) | 1.04 (inactive) | 0.975 (inactive) | 1.05 (inactive) | 0.971 (inactive) | 1.03 (inactive) | 1.07 (inactive) | 1.01 (inactive) | 1.03 (inactive) | 0.735 (active) | 0.938 (inactive) | 1.08 (inactive) | 0.992 (inactive) | 1.05 (inactive) | 0.939 (inactive) | 1.01 (inactive) | 1.12 (inactive) | 0.994 (inactive) | 0.952 (inactive) | 1.2 (inactive) |
| COP(N)(=O)SC (stereo not given) | 1.34 (inactive) | 0.924 (inactive) | 0.575 (active) | 0.117 (active) | 0.952 (inactive) | 1.01 (inactive) | 0.992 (inactive) | 0.856 (inactive) | 1.03 (inactive) | 0.194 (active) | 0.972 (inactive) | 1.04 (inactive) | 0.982 (inactive) | 1.06 (inactive) | 0.995 (inactive) | 1.1 (inactive) | 1.06 (inactive) | 0.973 (inactive) | 0.965 (inactive) | 0.675 (inactive) |
| O=C(O)c1nc(Cl)ccc1Cl | 1.17 (inactive) | 0.994 (inactive) | 0.937 (inactive) | 1.04 (inactive) | 0.962 (inactive) | 0.835 (inactive) | 0.977 (inactive) | 0.968 (inactive) | 0.889 (inactive) | 0.973 (inactive) | 0.949 (inactive) | 1 (inactive) | 0.984 (inactive) | 1 (inactive) | 0.969 (inactive) | 0.971 (inactive) | 1.03 (inactive) | 1.05 (inactive) | 0.977 (inactive) | 0.931 (inactive) |
| CC1(C)C(C=C(Cl)Cl)C1C(=O)OCc1cccc(Oc2ccccc2)c1 (stereo not given) | 1.08 (inactive) | 0.975 (inactive) | 0.932 (inactive) | 0.977 (inactive) | 0.958 (inactive) | 0.989 (inactive) | 0.987 (inactive) | 1.05 (inactive) | 1.14 (inactive) | 0.894 (inactive) | 0.985 (inactive) | 1.13 (inactive) | 0.97 (inactive) | 1 (inactive) | 0.979 (inactive) | 1.05 (inactive) | 1.13 (inactive) | 0.958 (inactive) | 0.964 (inactive) | 1.02 (inactive) |
